Six compounds from ChEMBL document CHEMBL1961873, “Compounds: GSK PKIS; Assays: Nanosyn kinase panel” (2012) can be followed below.

Molecules are shown by their SMILES.

For assay [1], the target named is 5'-AMP-activated protein kinase catalytic subunit alpha-2 (Homo sapiens) (UniProt P54646). The note with it: at 1 µM.
Assay [2] addresses T1, NUAK family SNF1-like kinase 1 (Homo sapiens) (UniProt O60285).
T1 sequence (whole entry): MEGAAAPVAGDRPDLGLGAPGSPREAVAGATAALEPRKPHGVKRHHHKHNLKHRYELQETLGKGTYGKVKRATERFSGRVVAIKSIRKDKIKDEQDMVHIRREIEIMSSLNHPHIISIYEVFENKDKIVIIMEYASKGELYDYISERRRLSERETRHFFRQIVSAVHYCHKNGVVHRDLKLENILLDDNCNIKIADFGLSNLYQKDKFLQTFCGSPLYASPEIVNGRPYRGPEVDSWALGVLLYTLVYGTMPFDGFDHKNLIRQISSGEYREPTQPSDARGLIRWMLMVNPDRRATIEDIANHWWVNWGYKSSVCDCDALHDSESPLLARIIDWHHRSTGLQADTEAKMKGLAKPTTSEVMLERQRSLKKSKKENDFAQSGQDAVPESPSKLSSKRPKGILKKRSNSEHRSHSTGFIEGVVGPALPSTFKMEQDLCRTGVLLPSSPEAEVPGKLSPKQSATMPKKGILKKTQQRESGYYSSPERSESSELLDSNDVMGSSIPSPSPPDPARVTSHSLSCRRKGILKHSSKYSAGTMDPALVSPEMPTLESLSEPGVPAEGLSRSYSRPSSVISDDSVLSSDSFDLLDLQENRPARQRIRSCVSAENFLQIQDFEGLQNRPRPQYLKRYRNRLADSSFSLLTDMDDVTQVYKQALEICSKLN
The note with it: at 0.1 µM.

Assay [3] concerns the target T1, NUAK family SNF1-like kinase 1 (Homo sapiens). The note with it: at 1 µM.
Assay [4] addresses T2, Serine/threonine-protein kinase BRSK1 (Homo sapiens) (UniProt Q8TDC3).
T2 sequence (whole entry): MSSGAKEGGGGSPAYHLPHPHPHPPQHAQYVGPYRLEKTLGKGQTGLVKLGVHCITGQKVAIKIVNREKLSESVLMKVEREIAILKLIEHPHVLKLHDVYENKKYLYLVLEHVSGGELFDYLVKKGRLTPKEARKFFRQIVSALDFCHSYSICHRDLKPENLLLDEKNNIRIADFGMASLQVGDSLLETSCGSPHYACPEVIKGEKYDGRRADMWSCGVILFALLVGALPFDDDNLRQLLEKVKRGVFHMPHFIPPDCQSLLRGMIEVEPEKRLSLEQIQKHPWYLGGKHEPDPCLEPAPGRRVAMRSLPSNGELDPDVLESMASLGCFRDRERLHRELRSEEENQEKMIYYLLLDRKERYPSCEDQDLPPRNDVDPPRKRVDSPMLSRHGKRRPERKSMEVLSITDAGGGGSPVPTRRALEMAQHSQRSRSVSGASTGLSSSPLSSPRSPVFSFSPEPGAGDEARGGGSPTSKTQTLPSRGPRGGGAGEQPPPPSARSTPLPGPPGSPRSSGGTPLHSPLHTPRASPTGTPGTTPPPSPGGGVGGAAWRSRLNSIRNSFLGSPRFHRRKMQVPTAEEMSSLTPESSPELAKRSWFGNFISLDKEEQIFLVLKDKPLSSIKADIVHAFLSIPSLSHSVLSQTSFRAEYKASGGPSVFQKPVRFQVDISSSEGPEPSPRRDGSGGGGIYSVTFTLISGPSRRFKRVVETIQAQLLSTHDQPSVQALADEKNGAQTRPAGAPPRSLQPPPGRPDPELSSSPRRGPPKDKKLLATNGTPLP
The note with it: at 0.1 µM.

The target in assay [5] is T2, Serine/threonine-protein kinase BRSK1 (Homo sapiens). The note with it: at 1 µM.
The target of assay [6] is T3, Serine/threonine-protein kinase BRSK2 (Homo sapiens) (UniProt Q8IWQ3).
T3 sequence (whole entry): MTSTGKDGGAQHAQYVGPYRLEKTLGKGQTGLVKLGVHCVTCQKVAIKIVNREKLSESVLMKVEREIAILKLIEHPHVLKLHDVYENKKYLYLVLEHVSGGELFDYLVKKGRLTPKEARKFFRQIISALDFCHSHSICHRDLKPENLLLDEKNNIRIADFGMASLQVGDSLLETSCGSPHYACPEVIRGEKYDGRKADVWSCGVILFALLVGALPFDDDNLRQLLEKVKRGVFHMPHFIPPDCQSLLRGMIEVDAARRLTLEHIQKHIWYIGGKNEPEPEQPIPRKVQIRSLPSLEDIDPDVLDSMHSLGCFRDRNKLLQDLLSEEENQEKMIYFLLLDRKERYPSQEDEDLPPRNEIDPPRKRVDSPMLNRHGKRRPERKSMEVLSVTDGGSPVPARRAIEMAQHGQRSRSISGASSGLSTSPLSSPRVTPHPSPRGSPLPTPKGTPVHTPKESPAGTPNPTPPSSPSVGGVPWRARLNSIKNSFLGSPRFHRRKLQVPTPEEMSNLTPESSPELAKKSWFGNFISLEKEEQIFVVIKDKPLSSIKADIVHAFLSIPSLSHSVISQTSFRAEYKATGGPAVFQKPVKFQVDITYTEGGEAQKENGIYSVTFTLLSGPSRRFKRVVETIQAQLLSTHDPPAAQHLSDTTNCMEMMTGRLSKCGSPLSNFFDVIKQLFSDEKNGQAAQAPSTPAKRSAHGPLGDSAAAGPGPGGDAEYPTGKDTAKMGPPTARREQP
The note with it: at 0.1 µM.

Assay [7] deals with T3, Serine/threonine-protein kinase BRSK2 (Homo sapiens). The note with it: at 1 µM.
Assay [8] addresses Calcium/calmodulin-dependent protein kinase type 1D (Homo sapiens) (UniProt Q8IU85). As to conditions: at 0.1 µM.
The target is the same in assay [9]. As to conditions: at 1 µM.
Assay [10] concerns the target Calcium/calmodulin-dependent protein kinase type II subunit alpha (Homo sapiens) (UniProt Q9UQM7). The note with it: at 0.1 µM.
The target is the same in assay [11]. As to conditions: at 1 µM.
Assay [12] has as its target Calcium/calmodulin-dependent protein kinase type II subunit delta (Homo sapiens) (UniProt Q13557). As to conditions: at 0.1 µM.
Assay [13] has the same target. As to conditions: at 1 µM.
For assay [14], the target named is T4, Calcium/calmodulin-dependent protein kinase type IV (Homo sapiens) (UniProt Q16566).
T4 sequence (whole entry): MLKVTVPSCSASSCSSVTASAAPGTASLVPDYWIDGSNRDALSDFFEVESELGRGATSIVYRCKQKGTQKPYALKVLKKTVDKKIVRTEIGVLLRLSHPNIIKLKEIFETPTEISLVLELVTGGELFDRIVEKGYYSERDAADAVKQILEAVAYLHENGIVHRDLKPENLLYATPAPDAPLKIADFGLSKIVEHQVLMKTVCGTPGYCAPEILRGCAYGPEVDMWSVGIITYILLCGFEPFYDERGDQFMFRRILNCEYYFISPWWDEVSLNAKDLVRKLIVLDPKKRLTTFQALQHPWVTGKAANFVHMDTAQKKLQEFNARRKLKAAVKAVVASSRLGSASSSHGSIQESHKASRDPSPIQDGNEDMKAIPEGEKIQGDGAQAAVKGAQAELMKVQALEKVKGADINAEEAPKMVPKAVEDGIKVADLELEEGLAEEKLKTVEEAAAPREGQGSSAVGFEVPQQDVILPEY
As to conditions: at 0.1 µM.

Assay [15] concerns the target T4, Calcium/calmodulin-dependent protein kinase type IV (Homo sapiens). As to conditions: at 1 µM.
The target of assay [16] is T5, Serine/threonine-protein kinase Chk1 (Homo sapiens) (UniProt O14757).
T5 sequence (whole entry): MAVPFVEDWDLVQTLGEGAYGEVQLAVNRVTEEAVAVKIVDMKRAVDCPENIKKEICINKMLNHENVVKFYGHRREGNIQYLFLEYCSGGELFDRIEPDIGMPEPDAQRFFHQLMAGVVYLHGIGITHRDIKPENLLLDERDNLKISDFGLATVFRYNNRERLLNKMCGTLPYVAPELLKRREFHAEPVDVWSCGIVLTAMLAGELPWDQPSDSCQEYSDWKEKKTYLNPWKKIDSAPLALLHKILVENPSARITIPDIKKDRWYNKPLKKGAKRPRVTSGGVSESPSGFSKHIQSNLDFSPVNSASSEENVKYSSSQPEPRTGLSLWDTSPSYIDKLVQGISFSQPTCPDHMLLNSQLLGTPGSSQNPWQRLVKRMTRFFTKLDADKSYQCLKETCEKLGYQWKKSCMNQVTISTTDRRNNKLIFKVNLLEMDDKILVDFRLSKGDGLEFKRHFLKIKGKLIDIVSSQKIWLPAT
The note with it: at 0.1 µM.

Assay [17] concerns the target T5, Serine/threonine-protein kinase Chk1 (Homo sapiens). The note with it: at 1 µM.
The target of assay [18] is Serine/threonine-protein kinase Chk2 (Homo sapiens) (UniProt O96017). As to conditions: at 0.1 µM.
Assay [19] shares this target. The note with it: at 1 µM.
In assay [20] the target is Death-associated protein kinase 1 (Homo sapiens) (UniProt P53355). As to conditions: at 0.1 µM.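 Also: reported figure is the mean inhibition of DAPK1.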
Death-associated protein kinase 1 (Homo sapiens), sequence (P53355 whole entry, looked up): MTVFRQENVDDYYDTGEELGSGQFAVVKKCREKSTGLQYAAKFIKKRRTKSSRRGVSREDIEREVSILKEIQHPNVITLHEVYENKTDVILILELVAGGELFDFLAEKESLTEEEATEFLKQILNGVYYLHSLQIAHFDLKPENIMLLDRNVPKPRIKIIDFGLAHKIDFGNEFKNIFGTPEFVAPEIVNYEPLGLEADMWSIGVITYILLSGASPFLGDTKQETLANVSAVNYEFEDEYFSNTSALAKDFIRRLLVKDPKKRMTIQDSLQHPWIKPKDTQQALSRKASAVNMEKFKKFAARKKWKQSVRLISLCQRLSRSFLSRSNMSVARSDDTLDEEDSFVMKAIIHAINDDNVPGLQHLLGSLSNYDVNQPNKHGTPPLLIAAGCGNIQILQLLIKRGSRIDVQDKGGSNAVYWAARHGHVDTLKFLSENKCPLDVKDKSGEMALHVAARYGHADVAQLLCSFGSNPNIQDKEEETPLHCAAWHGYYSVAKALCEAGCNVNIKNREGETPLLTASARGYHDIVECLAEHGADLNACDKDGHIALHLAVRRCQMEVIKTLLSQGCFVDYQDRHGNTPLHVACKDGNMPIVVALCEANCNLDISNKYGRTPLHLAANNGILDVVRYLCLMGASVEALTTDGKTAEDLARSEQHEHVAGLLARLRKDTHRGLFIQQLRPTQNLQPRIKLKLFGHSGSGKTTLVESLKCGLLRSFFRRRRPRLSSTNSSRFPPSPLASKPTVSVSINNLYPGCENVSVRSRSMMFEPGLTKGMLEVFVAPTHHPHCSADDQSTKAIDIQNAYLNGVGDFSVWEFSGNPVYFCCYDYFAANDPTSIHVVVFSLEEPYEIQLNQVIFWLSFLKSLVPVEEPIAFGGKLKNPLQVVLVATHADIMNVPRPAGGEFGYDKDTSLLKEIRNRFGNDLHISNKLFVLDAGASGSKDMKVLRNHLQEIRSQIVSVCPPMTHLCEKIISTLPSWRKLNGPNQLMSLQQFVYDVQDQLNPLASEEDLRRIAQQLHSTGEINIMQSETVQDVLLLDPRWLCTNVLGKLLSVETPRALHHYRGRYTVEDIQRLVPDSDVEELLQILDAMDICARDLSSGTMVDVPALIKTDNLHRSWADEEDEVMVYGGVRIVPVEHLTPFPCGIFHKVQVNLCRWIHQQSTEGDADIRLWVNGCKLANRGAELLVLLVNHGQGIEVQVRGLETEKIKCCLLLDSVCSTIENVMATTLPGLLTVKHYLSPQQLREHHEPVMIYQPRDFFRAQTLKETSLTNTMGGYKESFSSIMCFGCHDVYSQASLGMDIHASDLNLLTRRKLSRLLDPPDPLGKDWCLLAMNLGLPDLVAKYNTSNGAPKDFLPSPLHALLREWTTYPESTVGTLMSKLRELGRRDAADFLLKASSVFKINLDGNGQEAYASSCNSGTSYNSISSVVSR

Calcium/calmodulin-dependent protein kinase type 1D (Homo sapiens), sequence (Q8IU85 whole entry, looked up): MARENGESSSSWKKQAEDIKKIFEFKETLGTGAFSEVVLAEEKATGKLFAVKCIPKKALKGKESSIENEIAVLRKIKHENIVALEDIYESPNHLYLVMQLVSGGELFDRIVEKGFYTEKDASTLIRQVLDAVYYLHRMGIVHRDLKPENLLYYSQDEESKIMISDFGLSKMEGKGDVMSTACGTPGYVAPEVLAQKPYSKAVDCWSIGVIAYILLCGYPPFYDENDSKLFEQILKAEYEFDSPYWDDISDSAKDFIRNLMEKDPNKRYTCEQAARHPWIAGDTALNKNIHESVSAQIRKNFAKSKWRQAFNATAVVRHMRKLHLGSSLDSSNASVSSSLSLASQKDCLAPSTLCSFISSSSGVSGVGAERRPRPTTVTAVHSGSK
5'-AMP-activated protein kinase catalytic subunit alpha-2 (Homo sapiens), sequence (P54646 whole entry, looked up): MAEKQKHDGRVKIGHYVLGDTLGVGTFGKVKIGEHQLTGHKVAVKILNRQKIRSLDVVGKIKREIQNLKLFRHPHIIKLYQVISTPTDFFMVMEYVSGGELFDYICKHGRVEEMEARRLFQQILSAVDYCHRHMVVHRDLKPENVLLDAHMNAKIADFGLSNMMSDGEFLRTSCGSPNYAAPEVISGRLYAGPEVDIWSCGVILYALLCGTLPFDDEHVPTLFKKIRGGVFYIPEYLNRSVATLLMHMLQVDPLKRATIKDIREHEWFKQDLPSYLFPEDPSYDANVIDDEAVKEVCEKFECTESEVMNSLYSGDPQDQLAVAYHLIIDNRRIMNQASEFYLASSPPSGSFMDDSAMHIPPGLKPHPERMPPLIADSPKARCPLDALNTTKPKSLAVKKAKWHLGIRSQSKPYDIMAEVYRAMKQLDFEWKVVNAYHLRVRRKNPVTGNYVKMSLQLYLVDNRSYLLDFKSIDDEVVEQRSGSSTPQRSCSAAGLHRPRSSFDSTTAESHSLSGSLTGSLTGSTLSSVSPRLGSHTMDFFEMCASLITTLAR
Calcium/calmodulin-dependent protein kinase type II subunit alpha (Homo sapiens), sequence (Q9UQM7 whole entry): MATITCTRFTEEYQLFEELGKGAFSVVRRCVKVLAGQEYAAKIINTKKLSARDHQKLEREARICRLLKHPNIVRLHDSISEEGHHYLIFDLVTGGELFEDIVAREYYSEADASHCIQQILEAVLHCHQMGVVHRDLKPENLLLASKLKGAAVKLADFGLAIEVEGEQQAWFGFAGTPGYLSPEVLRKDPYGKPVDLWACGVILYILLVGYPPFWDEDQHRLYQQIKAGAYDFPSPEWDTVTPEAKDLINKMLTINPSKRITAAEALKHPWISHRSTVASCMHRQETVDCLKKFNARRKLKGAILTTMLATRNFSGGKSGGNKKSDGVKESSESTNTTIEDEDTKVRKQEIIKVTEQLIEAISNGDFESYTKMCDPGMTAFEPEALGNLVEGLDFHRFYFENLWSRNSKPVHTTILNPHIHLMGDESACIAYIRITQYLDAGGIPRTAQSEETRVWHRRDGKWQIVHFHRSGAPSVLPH
Calcium/calmodulin-dependent protein kinase type II subunit delta (Homo sapiens), sequence (Q13557 whole entry): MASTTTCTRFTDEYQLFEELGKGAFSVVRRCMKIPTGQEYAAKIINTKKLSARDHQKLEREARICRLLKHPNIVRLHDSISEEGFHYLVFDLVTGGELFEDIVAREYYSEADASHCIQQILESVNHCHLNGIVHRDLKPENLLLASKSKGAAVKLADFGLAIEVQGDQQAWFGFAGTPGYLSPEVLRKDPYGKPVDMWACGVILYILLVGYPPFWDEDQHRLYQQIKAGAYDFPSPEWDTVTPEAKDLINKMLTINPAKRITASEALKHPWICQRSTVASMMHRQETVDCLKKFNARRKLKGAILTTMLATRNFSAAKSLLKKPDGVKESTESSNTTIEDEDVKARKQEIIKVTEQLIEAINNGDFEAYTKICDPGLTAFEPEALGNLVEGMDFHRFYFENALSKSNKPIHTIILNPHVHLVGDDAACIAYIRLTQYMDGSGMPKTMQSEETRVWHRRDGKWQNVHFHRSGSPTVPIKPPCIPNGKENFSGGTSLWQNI
Serine/threonine-protein kinase Chk2 (Homo sapiens), sequence (O96017 whole entry): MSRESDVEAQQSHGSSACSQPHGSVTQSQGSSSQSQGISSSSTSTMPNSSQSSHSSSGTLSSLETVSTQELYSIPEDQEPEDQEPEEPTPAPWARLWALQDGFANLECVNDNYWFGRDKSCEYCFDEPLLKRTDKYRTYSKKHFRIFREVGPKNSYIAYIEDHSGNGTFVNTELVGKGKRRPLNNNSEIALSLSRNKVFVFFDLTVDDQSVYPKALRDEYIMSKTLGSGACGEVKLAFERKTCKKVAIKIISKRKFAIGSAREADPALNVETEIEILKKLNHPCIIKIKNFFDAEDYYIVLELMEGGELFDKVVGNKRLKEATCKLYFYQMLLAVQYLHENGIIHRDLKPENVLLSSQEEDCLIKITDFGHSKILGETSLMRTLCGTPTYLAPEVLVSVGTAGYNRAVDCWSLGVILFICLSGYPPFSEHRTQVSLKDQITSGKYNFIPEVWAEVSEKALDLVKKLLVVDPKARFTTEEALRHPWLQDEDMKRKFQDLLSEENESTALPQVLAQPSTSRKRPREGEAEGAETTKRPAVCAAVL

Broadly, the inhibition is the relative decrease from the control value, in per cent. Regarding `COc1cc(N2CCN(C(C)C)CC2)ccc1Nc1nc(Nc2ccc(F)cc2C(=O)NC[C@@H](O)CO)c2cc[nH]c2n1`, the inhibition in assay [1] was 3.64%; in assay [2], 4.38%; in assay [3] it was 17.2%; in [4], -0.14%; in assay [5], 1.34%; in assay [6], 2.44%. In addition, the inhibition in assay [7] is 2.82%; in assay [8], 0.93%; in assay [9], 11%; in assay [10] it was 4.06%; in assay [11] it was 4.13%; in assay [12] it was 3.45%. Further, the inhibition in [13] was 7.22%; in assay [14], -2.03%; in [15], -0.93%; in [16], 2.18%; in assay [17], 6.24%; in assay [18], 17.2%. Also, the values for the inhibition in assay [19] and in assay [20] were 52.4% and 9.94%, respectively.

With `NS(=O)(=O)c1ccc(Nc2cc(-c3ccc(O)c(F)c3)n[nH]2)cc1`, the inhibition in assay [1] is 8.67%; in assay [2], 2.73%; in assay [3], 11%; in assay [4], 0.57%; in [5] it was 10.9%; in assay [6] it was 2.75%. In addition, the inhibition in assay [7] is 16.7%; in [8] it was -0.17%; in [9], 0.78%; in [10], -4.96%; in assay [11], -4.72%; in assay [12], -3.72%. Besides, the inhibition in assay [13] is 1.69%; in assay [14] it was 0.82%; in [15] it was 0.53%; in assay [16] it was -5.01%; in assay [17], 8.18%; in [18] it was -1.68%. In addition, the inhibition is 3.93% in assay [19] and -2.1% in assay [20].

For the compound `C[C@@H](Oc1cc(-n2cnc3ccc(OC4CCN(C)CC4)cc32)sc1C(N)=O)c1ccccc1Cl`, the inhibition in [1] is 9.02%; in assay [2], 22%; in [3], 66.8%; in [4], 27.6%; in assay [5] it was 58%; in assay [6], 37.9%. Further, the inhibition in assay [7] is 70.8%; in assay [8], -0.95%; in [9], 3.84%; in [10], 2.57%; in assay [11], 14.4%; in [12] it was 10.2%. Also, the inhibition in assay [13] was 44.3%; in assay [14], -2.92%; in assay [15], 2.05%; in [16] it was 0.96%; in assay [17], 7.85%; in [18], 3.23%. The figures for the inhibition in [19] and in [20] were 5.06% and 3.53%, respectively.

For the compound `Nc1nccc(-c2c(-c3ccc(F)cc3)ncn2C2CCC(O)CC2)n1` (stereo not given), the inhibition in assay [1] was -1.6%; in assay [2], 9.02%; in assay [3], 39.9%; in [4], 0.33%; in assay [5] it was 1.44%; in [6] it was 1.13%. For the same compound, the inhibition is 1.19% in [7]; -2.47% in [8]; -0.75% in assay [9]; -3.31% in [10]; -3.25% in assay [11]; -1.92% in assay [12]. The inhibition was 1.53% in assay [13]; 9.35% in assay [14]; -0.1% in [15]; -3.08% in assay [16]; 0.13% in assay [17]; -1.95% in assay [18]. For the same compound, the inhibition in assay [19] was -1.72%; in assay [20], -1.1%.

On to `CNC(=O)c1cncc(/C=C/c2c(C)cccc2C)c1`, for which the inhibition is 0.33% in assay [1]; 2.16% in [2]; 2.93% in assay [3]; 1.29% in assay [4]; 5.17% in assay [5]; 0.83% in [6]. Also, the inhibition in assay [7] was determined as 5.16%; in [8], 1.13%; in assay [9] it was 0.73%; in [10] it was 2.12%; in [11], 3.13%; in assay [12] it was 1.04%. Further, the inhibition in [13] is 1.43%; in assay [14], 2.28%; in [15], 0.99%; in assay [16], -0.79%; in assay [17], 0.19%; in [18], -0.74%. Besides, the inhibition in assay [19] is -0.03%; in [20], 0.17%.

As to `CN(C)CCOc1ccc(-c2cc(-c3ccc4c(c3)CCC4=NO)c(-c3ccncc3)o2)cc1`, the inhibition is 0.01% in assay [1]; 0.84% in assay [2]; -0.24% in [3]; -0.05% in [4]; -0.95% in [5]; -0.42% in assay [6]. Also, the inhibition was 1.46% in [7]; -0.88% in assay [8]; 1.79% in [9]; -1.08% in [10]; 0.22% in assay [11]; -0.38% in assay [12]. Besides, the inhibition was 2.18% in assay [13]; -0.94% in assay [14]; 1.99% in assay [15]; -2.19% in assay [16]; -2.8% in assay [17]; -1.13% in assay [18]. Further, the results for the inhibition in assay [19] and in assay [20] were -1.56% and -1.01%, respectively.
